The term AC50 denotes the concentration at which the activity in the assay is half-maximal.

Active and inactive are the calls of the source. How the source made its calls: active means hit-call score of the fitted dose curve at least 0.9, where 1 is the maximum; inactive means score below 0.9.

Read-out in assay [1]: Tissue Factor, F3 (gene 2152)
Kind of assay: BSK_CASM3C_TissueFactor: BioMAP Diversity Plus: CASM3C Assay for Tissue Factor Biomarker Activity (AID 2283052).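 Further: cell surface tissue factor protein level read by ELISA.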 The settings on record: primary human coronary artery smooth muscle cells; actives raise or lower the signal.

Read-out in assay [2]: Interferon-gamma inducible Protein 10 (IP10), CXCL10 (gene 3627)
Kind of assay: BSK_hDFCGF_IP10: BioMAP Diversity Plus: hDFCGF Assay for Interferon-gamma inducible Protein 10 (IP10) Biomarker Activity (AID 2283053). The settings on record: primary human foreskin fibroblasts; actives raise or lower the signal. The procedure, abridged:
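Cells: human dermal foreskin fibroblasts. Exposure: 24 h post-dosing. Detection: IP-10 ELISA, with values expressed against DMSO controls and fitted in both directions.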

Read-out in assay [3]: Urokinase-type plasminogen activator receptor (uPAR), PLAUR (gene 5329)
Kind of assay: BSK_CASM3C_uPAR: BioMAP Diversity Plus: CASM3C Assay for Urokinase-type plasminogen activator receptor (uPAR) Biomarker Activity (AID 2283054).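 Further: cell-surface uPAR protein level quantified by ELISA.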 The note with it: primary human coronary artery smooth muscle cells; actives raise or lower the signal.

Read-out in assay [4]: Vascular cell adhesion molecule 1 (VCAM1), VCAM1 (gene 7412)
Kind of assay: BSK_CASM3C_VCAM1: BioMAP Diversity Plus: CASM3C Assay for Vascular cell adhesion molecule 1 (VCAM1) Biomarker Activity (AID 2283055).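 Further: VCAM-1 protein level quantified by ELISA on the cells.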 The note with it: primary human coronary artery smooth muscle cells; actives raise or lower the signal.

Read-out in assay [5]: Collagen III, COL3A1 (gene 1281)
Kind of assay: BSK_hDFCGF_CollagenIII: BioMAP Diversity Plus: hDFCGF Assay for Collagen III Biomarker Activity (AID 2283056). The note with it: primary human foreskin fibroblasts; actives raise or lower the signal. An outline of the steps:
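Human foreskin primary fibroblasts were exposed to test chemicals for 24 h, after which collagen III was quantified by ELISA. Activity was fitted bidirectionally against DMSO as negative control and baseline.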

Read-out in assay [6]: Epidermal growth factor receptor (EGFR), EGFR (gene 1956)
Kind of assay: BSK_hDFCGF_EGFR: BioMAP Diversity Plus: hDFCGF Assay for Epidermal growth factor receptor (EGFR) Biomarker Activity (AID 2283057). The settings on record: primary human foreskin fibroblasts; actives raise or lower the signal. An outline of the steps:
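Dosing human primary skin fibroblasts, then measuring surface EGFR by ELISA at 24 h, gives the endpoint; gains and losses relative to DMSO were fitted in both directions.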

Read-out in assay [7]: Interleukin-8 (IL8), CXCL8 (gene 3576)
Kind of assay: BSK_hDFCGF_IL8: BioMAP Diversity Plus: hDFCGF Assay for Interleukin-8 (IL8) Biomarker Activity (AID 2283058). The settings on record: primary human foreskin fibroblasts; actives raise or lower the signal. An outline of the steps: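 hDFCGF human dermal fibroblasts; 24 h chemical exposure; IL-8 by ELISA; bidirectional curve fit vs DMSO baseline; gain or loss of signal scored.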

The nature of assay [8]: BSK_hDFCGF_Proliferation: Cell Proliferation Assessment in the BioMAP Diversity Plus: hDFCGF Assay (AID 2283059).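 Further: curves fitted for both rise and fall of signal versus DMSO baseline.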 The settings on record: primary human foreskin fibroblasts. The procedure, abridged:
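This proliferation readout used SRB total-protein staining of human foreskin fibroblasts […], normalized to DMSO with bidirectional curve fitting.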

Read-out in assay [9]: Macrophage colony-stimulating factor (MCSF), CSF1 (gene 1435)
Kind of assay: BSK_hDFCGF_MCSF: BioMAP Diversity Plus: hDFCGF Assay for Macrophage colony-stimulating factor (MCSF) Biomarker Activity (AID 2283060). The settings on record: primary human foreskin fibroblasts; actives raise or lower the signal. The procedure, abridged: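 Human foreskin primary fibroblasts were treated with test chemical for 24 h, and M-CSF was then measured by ELISA. Data were fitted bidirectionally against DMSO as the negative control and activity baseline.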

Assay [10] in a line: BSK_hDFCGF_SRB: Viability Assessment in the BioMAP Diversity Plus: hDFCGF Assay (AID 2283061).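 Further: cells exposed to compound for 24 h before the read.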 The note with it: primary human foreskin fibroblasts. The procedure, abridged: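 Human foreskin primary fibroblasts were treated with compound and assessed 24 h after dosing. Total protein was measured by sulforhodamine B staining (0.1% SRB after 10% TCA fixation, 560 nm read) as a cytotoxicity marker, with bidirectional fitting against DMSO baseline.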

Turning to `CC(C)(C)OOC(=O)c1ccccc1`, the result in assay [1], in assay [3], in assay [4] and in assay [6] was inactive. In addition, the AC50 in assay [2] was 33.2 µM (active); in assay [5] it was 35.1 µM (active); in assay [7], 34.3 µM (active); in [8], 20 µM (active); in assay [9] it was 34.1 µM (active); in assay [10], 30.9 µM (active).
As to `CCC[CH2][Sn]([Cl])([CH2]CCC)[CH2]CCC`, the AC50 is 0.148 µM (active) in [1]; 0.259 µM (active) in [2]; 0.406 µM (active) in assay [3]; 0.148 µM (active) in assay [4]; 0.316 µM (active) in assay [5]; 0.287 µM (active) in assay [7]. Further, the AC50 in [8], in assay [9] and in assay [10] was 0.148 µM (active) each time. Moreover, the result in [6] was inactive.
Consider `CCC12COCN1COC2`, for which the outcome in assay [1], in assay [2], in [3], in [4], in [5] and in assay [6] was inactive. The outcome in [7], in assay [8], in assay [9] and in [10] was inactive.
Consider `Nc1ccc(Oc2ccc(N)cc2)cc1`, for which the result in [1], in [2], in assay [3], in assay [4], in assay [5] and in [6] was inactive. Besides, the outcome in [7], in [9] and in [10] was inactive. In addition, the AC50 in assay [8] was 4.11 µM (active).
Take `CCCCC(CC)COC(=O)c1ccc(C(=O)OCC(CC)CCCC)c(C(=O)OCC(CC)CCCC)c1` (stereo not given): the outcome in [1], in assay [2], in assay [3], in assay [4], in [5] and in assay [6] was inactive. The result in assay [7], in assay [8], in assay [9] and in assay [10] was inactive.
Turning to `O=C(Nc1ccccc1)c1ccccc1I`, the outcome in assay [1], in assay [2], in [3], in [4], in assay [5] and in [6] was inactive. The result in assay [7], in [8], in assay [9] and in assay [10] was inactive.
Consider `COC(=O)c1ccccc1N`, for which the result in assay [1], in assay [2], in assay [3], in [4], in assay [5] and in assay [6] was inactive. Also, the result in assay [7], in [8], in assay [9] and in assay [10] was inactive.
As for `O=[N+]([O-])C(Br)(CO)CO`, the result in [1] and in [3] was inactive. Moreover, the AC50 in assay [2] is 28.5 µM (active); in [4], 28.1 µM (active); in assay [5], 36.7 µM (active); in assay [6] it was 36.4 µM (active); in assay [7], 37.2 µM (active); in assay [8], 2.66 µM (active). In addition, the AC50 in assay [9] was 26.6 µM (active); in assay [10], 30.5 µM (active).
As for `OCCOCCO`, the result in assay [1], in [2], in assay [3], in [4], in assay [5] and in assay [6] was inactive. Besides, the outcome in assay [7], in assay [8], in [9] and in assay [10] was inactive.
Consider `CCCCCCCCOC(=O)c1ccc(C(=O)OCCCCCCCC)c(C(=O)OCCCCCCCC)c1`, for which the outcome in assay [1], in assay [2], in [3], in assay [4], in assay [5] and in assay [6] was inactive. Further, the result in assay [7], in assay [8], in assay [9] and in assay [10] was inactive.
`O=P(OCCCl)(OCCCl)OCCCl`: the result in assay [1], in assay [2], in [3], in assay [4], in assay [5] and in assay [6] was inactive. In addition, the result in [7], in assay [8], in assay [9] and in [10] was inactive.
Consider `CN(C)c1ccccc1`, for which the outcome in [1], in [2], in assay [3], in assay [4], in assay [5] and in [6] was inactive. Further, the outcome in assay [7], in assay [8], in assay [9] and in [10] was inactive.
Take `C1=Cc2cccc3cccc1c23`: the result in assay [1], in assay [2], in assay [3], in [4], in assay [5] and in [6] was inactive. Further, the result in assay [7], in assay [8], in assay [9] and in assay [10] was inactive.
`O=C(N[C@H](c1ccccc1)[C@@H]1CN2CCC1CC2)c1c(Cl)ccc(C(F)(F)F)c1Cl`: the outcome in [1], in [3], in assay [4], in assay [5], in assay [6] and in [7] was inactive. The result in assay [9] and in [10] was inactive. For the same compound, the AC50 in assay [2] was 16.3 µM (active); in assay [8], 26.5 µM (active).
For the compound `O=Cc1ccco1`, the result in assay [1], in assay [2], in assay [3], in assay [4], in assay [5] and in assay [6] was inactive. The result in assay [7], in assay [8], in assay [9] and in assay [10] was inactive.
Take `CCN(CC)N=O`: the result in assay [1], in assay [2], in [3], in assay [4], in assay [5] and in assay [6] was inactive. Also, the outcome in assay [7], in assay [8], in assay [9] and in assay [10] was inactive.
`CC(O)CCO` (stereo not given): the outcome in assay [1], in assay [2], in assay [3], in [4], in [5] and in assay [6] was inactive. Also, the outcome in assay [7], in assay [8], in assay [9] and in assay [10] was inactive.
As to `CCC(C)c1ccc(O)cc1` (stereo not given), the result in assay [1], in assay [2], in [3], in [4], in [5] and in assay [6] was inactive. The result in assay [7], in assay [8], in assay [9] and in assay [10] was inactive.
For the compound `CCN(CC)CCO`, the outcome in assay [1], in assay [2], in assay [3], in [4], in assay [5] and in [6] was inactive. Also, the outcome in assay [7], in assay [8], in assay [9] and in [10] was inactive.
Take `O=C(O)C1C2CCC(O2)C1C(=O)O` (stereo not given): the outcome in assay [1], in assay [2], in assay [3], in [4], in assay [6] and in [7] was inactive. In addition, the result in [9] and in assay [10] was inactive. In addition, the values for the AC50 in [5] and in assay [8] were 24.3 µM (active) and 18.6 µM (active), respectively.

Source of the values: PubChem BioAssay (EPA / NIEHS).
